We go through 60 compounds from PubChem BioAssay AID1863 (Southern Research Specialized Biocontainment Screening …, 2009).

Usually inhibition stands for the drop in the measured response relative to a control, in per cent.

Out of some 300,000 compounds screened, about 480 (0.16%) were called active.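 The calls were made as follows: active = inhibition over 29.93%, a cutoff 3 SD above the screen mean, later confirmed by dose response; inconclusive = inhibition over 29.93% but no dose response follow-up; inactive = inhibition at most 29.93% or unconfirmed.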 Not all results are given here. Entries with a potency or affinity are not part of this list.

This test can be described thus: inhibitors of PhoP regulon expression, primary screen, Salmonella Typhimurium, GFP reporter (AID 1863).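 Also: 0% = low Mg2+ inducing control and 100% = high Mg2+ repressing control.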 To be noted: S. Typhimurium PhoP-regulated promoter GFP reporter, 4 h; at 50 µM; active compounds read high.
On to `O=C(N/N=C/c1ccccc1O)c1ccncc1`, for which the inhibition was -5.2% (inactive).
For `O=C(N/N=C/c1ccc(O)c([N+](=O)[O-])c1)c1ccncc1` the value was -0.43% (inactive); for `O=C(N/N=C/c1cc(Br)c(O)c(Br)c1O)c1cccnc1`, -3.91% (inactive); for `O=C(N/N=C/c1ccc(Cl)cc1Cl)c1ccncc1`, 3.86% (inactive).
Take `COc1ccc(C(=O)N/N=C/c2cc(Br)ccc2O)cc1OC`: the inhibition was -7.66% (inactive).
As for `Cc1ccc(C(=O)N/N=C\c2cc3c(cc2Br)OCO3)cn1`, the inhibition was 1.38% (inactive).
Then `O=C(N/N=C/c1cc(Br)ccc1O)c1ccncc1`, with 3.11% (inactive).
For `O=C(N/N=C/c1cc(Br)c(O)c(Br)c1)c1cccnc1`, the inhibition was -1.14% (inactive).
Then `Cc1nc2c3ccccc3nc(SCC(=O)N3CC(C)CC(C)C3)n2n1` (stereo not given), with 4.78% (inactive).
For the compound `Cc1ccc2oc(=O)c3cnn(CC(=O)N4CCCc5ccccc54)c3c2c1`, the inhibition was -8.23% (inactive).
For `Cc1cccc(NC(=O)CNC(=O)N2CC(=O)Nc3ccccc32)c1C` the value was -2.45% (inactive).
On to `Cc1cccc(C(=O)Nc2nnc(SCC(=O)NC3CC3)s2)c1`, for which the inhibition is -3.7% (inactive).
For `CS(=O)(=O)N1CCc2ccc(NC(=O)C3CCCO3)cc2C1` (stereo not given) the value was 4.89% (inactive).
In the case of `Cc1ccc(S(=O)(=O)/N=C(/c2ccc(F)cc2)N2CCOCC2)cc1`, the inhibition is -3.33% (inactive).
Then `CCOC(=O)C1CCN(c2ncnc3nc[nH]c23)CC1`, with 0.02% (inactive); and `Cc1ccc(OCCC(=O)OCC(=O)Nc2ccccc2)cc1`, with 1.27% (inactive).
On to `O=C(N/N=C/c1coc2ccc(Cl)cc2c1=O)c1ccc(O)cc1`, for which the inhibition is 10.4% (inactive).
`O=C(N/N=C/c1cc([N+](=O)[O-])ccc1O)C1CCCCC1`: the inhibition is 1.18% (inactive).
In the case of `O=C(N/N=C/c1coc2ccc(Cl)cc2c1=O)c1ccncc1`, the inhibition is 7.37% (inactive).
Then `O=C(N/N=C/c1cc(Cl)ccc1O)c1ccc(Br)cc1`, with 4.94% (inactive); and `O=C(N/N=C/c1cc([N+](=O)[O-])ccc1O)C1C2CCCCC21` (stereo not given), with -0.31% (inactive); and `O=C(N/N=C/c1cccnc1)c1cccc(Cl)c1`, with -1.41% (inactive).
Then `CCOc1ccc(CN2CCC(n3nccc3NC(=O)c3ccccc3OC)CC2)cc1`, with -0.04% (inactive); and `CCCNC(=O)c1ccccc1NS(=O)(=O)c1ccc(OC)c(OC)c1`, with 4.85% (inactive).
Then `CCc1cc(C(=O)N(CCCOC)c2c(N)n(Cc3ccccc3)c(=O)[nH]c2=O)sc1C`, with -2.51% (inactive); and `CCOC(=O)C(C(=O)OCC)C(C(=O)OCC)N1CCOCC1` (stereo not given), with 3.26% (inactive).
Regarding `CC1(C)NC(=O)N(CC(O)CN2C(=O)CCC2=O)C1=O` (stereo not given), the inhibition is -6.24% (inactive).
For `Cn1c2ccccc2c(=O)c2ccc(C#Cc3ccccn3)cc21` the value was 0.47% (inactive).
With `COc1ccccc1N1CCN(C(c2ccccc2)c2nnnn2CCc2ccccc2)CC1` (stereo not given), the inhibition is 1.99% (inactive).
For `Cc1cc(C)n(CCCNC(=O)Cn2nnnc2CN2C[C@@H](C)O[C@@H](C)C2)n1` the value was 0.46% (inactive); for `COc1ccccc1NS(=O)(=O)c1ccc(Cl)c(NC(=O)c2sc3cc(Cl)ccc3c2Cl)c1`, 5.27% (inactive); for `Cc1cc(SCC(=O)N/N=C/c2ccc(O)c(O)c2)c(C)cc1Br`, -9.61% (inactive).
For `Cc1cc(SCC(=O)N/N=C/c2ccc(O)cc2O)c(C)cc1Br` the value was -6.96% (inactive); for `CCCCC(c1nnnn1C1CCCC1)N1CCN(C(=O)c2ccco2)CC1` (stereo not given), -4.03% (inactive); for `Cc1cc(C(=O)N/N=C/c2cc([N+](=O)[O-])ccc2O)c2ccccc2n1`, 18.3% (inactive).
For `Cc1cc(C(=O)N/N=C/c2cc(Cl)cc([N+](=O)[O-])c2O)c2ccccc2n1` the value was 28.8% (inactive); for `O=C(Nc1ccccc1N1CCN(C(=O)c2ccc(Cl)cc2)CC1)c1cccc(F)c1`, 2.12% (inactive).
In the case of `Cc1ccc(S(=O)(=O)N2CCC(C(=O)NCCN3CCOCC3)CC2)cc1C`, the inhibition was -3.49% (inactive).
Then `O=C(c1ccc(Cl)cc1)c1ccc(Oc2cc(NN3CCCCC3)c([N+](=O)[O-])cc2[N+](=O)[O-])cc1`, with 6.36% (inactive); and `CCOc1ccc(C2CC(=O)NC2=O)cc1` (stereo not given), with 3.62% (inactive).
In the case of `O=C(NCc1nc(-c2ccc(Cl)cc2)no1)c1ccco1`, the inhibition was -1.48% (inactive).
Then `O=C(O)c1ccc(N2C(=O)CC(N3C(=O)/C(=C/c4ccc(Cl)cc4)SC3=S)C2=O)cc1` (stereo not given), with 16% (inactive); and `CN1CCN(C(=O)CCN2C(=O)/C(=C\c3ccc(Cl)cc3)SC2=S)CC1`, with -5.92% (inactive).
Then `Cc1cccc(C)c1NC(=O)CCCCCC1NC(=O)NC1C` (stereo not given), with 2.4% (inactive); and `Cc1nn(-c2ccccc2)c(N)c1Sc1ccc([N+](=O)[O-])cc1`, with 0.62% (inactive); and `C=CCn1c(=NC(=O)CN2C(=O)CCC2=O)sc2cc(S(N)(=O)=O)ccc21`, with 17% (inactive).
Then `CC1CCN(Cc2ccc(-c3nnn(CC(=O)Nc4ccccc4Cl)n3)cc2)CC1`, with -3.86% (inactive).
Regarding `COc1ccccc1N1CCN(C(=O)C(C)CS(=O)(=O)c2ccc3c(c2)NC(=O)CS3)CC1` (stereo not given), the inhibition is -8.13% (inactive).
As to `O=[N+]([O-])c1cccc(-c2ccn[nH]2)c1`, the inhibition is -3.87% (inactive).
As for `O=[N+]([O-])c1cc(-c2ccn[nH]2)ccc1Cl`, the inhibition was -3.78% (inactive).
Then `C[N+](C)(CCOc1ccccc1)Cc1ccccc1` (tested in a mixture with another compound), with -8.86% (inactive); and `CC(C)(C)c1ccc(OCCNCc2ccccc2)cc1`, with -2.16% (inactive).
Take `Cc1cc(C(C)(C)C)ccc1OCCN(C)C`: the inhibition is -7.47% (inactive).
Then `Cc1cc(C(C)(C)C)ccc1OCCOCCN1CCCC1`, with 3.82% (inactive).
Then `Cc1ccccc1CSc1nnc(-c2ccncc2)n1C`, with 1.82% (inactive).
For `COc1ccccc1C(=O)NCCC(=O)NC(C)c1ccc(-n2ccnc2)cc1` (stereo not given) the value was 9.9% (inactive); for `C[N+](C)(C)CCCCCC[N+](C)(C)C`, -9.93% (inactive); for `C[N+](C)(C)CCCCCCCCCC[N+](C)(C)C`, -6.25% (inactive).
Consider `C#CC[N+](C)(C)CCCCCCCCCC`, for which the inhibition was 8.05% (inactive).
Then `CCCCCC[N+](C)(C)CCSSCC[N+](C)(C)CCCCCC`, with -6.44% (inactive).
